Screening results: PubChem BioAssay, National Center for Advancing Translational Sciences (NCATS)
Bst PK mod – pyruvate kinase (B. stearothermophilus) modulation. AID 361. actives 1.2% (n = 51,000). purified pyruvate kinase, luminescence ATP production; ribose 5-phosphate activator present at AC10. Potency, µM; in the data active = potency below about 11 µM; inconclusive = mostly about 12 µM to 25 µM;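 the screen sought inhibitors and activators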;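 note: scaled between full activation by ribose 5 phosphate and full inhibition by luteolin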
Hsp90 Hop PPI – changes Hsp90-Hop TPR2A binding signal, up or down; actives 0.44% (n = 71,000); AlphaScreen TPR2A-His6 binding biotin-Hsp90 C-terminal peptide; Potency, µM (titrated, usually from 57 µM), inactives show top-dose activity change, negative = inhibition; active = well fitted curve in either direction with a large enough effect; inconclusive = small, poorly fitted or top-dose-only effect, or another doubt; note: % is set by controls: 0 for no effect and ±100 for the full control effect
GBA mod – human lysosomal glucosylceramidase modulation; Potency, µM; purified enzyme, resorufin glucoside fluorescence (screen aimed at inhibitors), 20 min; actives 1.1% (n = 48,000); in the data active = potency below about 15 µM; inconclusive = mostly about 16 µM to 33 µM;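 note: the screen sought inhibitors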
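Wild-type enzyme at 0.2 nM final in 50mM citric acid/KH2PO4, 10mM sodium taurocholate, 0.01% tween-20, pH 5.9, with resorufin beta-D-glucopyranoside at 30 uM final. Compounds titrated, 20 min at RT, red fluorescence read; AC50 from titration.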
Tau fil binding – binds recombinant human tau filaments. P10636. recombinant tau filaments, thioflavin S fluorescence, 15 h; filaments grown with octadecylsulfate alongside compound. Potency, µM (doses to about 57.1 µM), for the others: at the top dose activity change, negative = inhibition. actives 2% (n = 71,000). AID 596;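 note: % is set by controls: 0 for no effect and ±100 for the full control effect; actives lower thioflavin S fluorescence by blocking filaments or displacing dye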
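His-tagged recombinant human tau (exons 2, 3, 10; 1 uM final) fibrillized with 30 uM sodium octadecylsulfate, 15 h at 37 C, in pH 7.4 HEPES buffer with 10 uM thioflavine S and 5 mM DTT. Reduced ThS fluorescence (450/510 nm) marks activity.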
15-hLO inh – blocks human 15-lipoxygenase activity; P16050; purified 15hLO-1, xylenol orange hydroperoxide absorbance; Potency, µM (doses to about 57.1 µM), for the others: at the highest dose activity change, negative = inhibition, most hits filed as inhibitors; actives 1.4% (n = 74,000); note: % is set by controls: 0 for no effect and ±100 for the full control effect; nearly all actives have a fitted effect of over 55% in size
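Inhibition is scored from a chromogenic endpoint. After 15 min enzyme-compound contact, arachidonic acid (50 uM final) reacts 6 min with 40 nM 15hLO-1 at room temperature, then Fe-XO reagent is added for 30 min and absorbance ratio recorded.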
USP2a inhib – blocks human ubiquitin-specific protease USP2a; O75604; USP2a enzymatic assay, qHTS inhibition; Potency, µM (titrated, usually from 38.3 µM), without a hit: at the top dose activity change, negative = inhibition, actives largely listed as inhibitors; actives 0.1% (n = 60,000); AID 927; note: nearly all actives have a fitted effect of over 60% in size
Target sequence (O75604 whole entry, looked up): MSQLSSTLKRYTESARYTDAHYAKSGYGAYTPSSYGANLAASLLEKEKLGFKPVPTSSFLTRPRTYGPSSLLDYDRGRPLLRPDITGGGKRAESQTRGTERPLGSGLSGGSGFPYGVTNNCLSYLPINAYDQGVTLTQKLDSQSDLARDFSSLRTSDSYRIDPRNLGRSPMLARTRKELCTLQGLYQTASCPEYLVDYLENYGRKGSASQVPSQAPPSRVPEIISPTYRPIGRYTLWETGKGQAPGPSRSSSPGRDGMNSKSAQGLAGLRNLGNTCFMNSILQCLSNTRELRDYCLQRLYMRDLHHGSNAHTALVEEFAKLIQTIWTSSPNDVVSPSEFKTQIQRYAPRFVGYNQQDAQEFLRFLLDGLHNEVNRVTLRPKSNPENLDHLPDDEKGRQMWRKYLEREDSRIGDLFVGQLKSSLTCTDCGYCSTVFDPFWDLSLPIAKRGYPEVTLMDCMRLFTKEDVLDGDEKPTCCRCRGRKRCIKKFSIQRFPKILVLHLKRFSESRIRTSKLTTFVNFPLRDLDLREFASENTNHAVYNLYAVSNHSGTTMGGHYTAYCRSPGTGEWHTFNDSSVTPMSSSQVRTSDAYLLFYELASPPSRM
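Coupled readout: USP2-cleaved Ub-PLA2 (20nM final) turns over NBD C6-HPC (20uM final), Ex 460nm/Em 535nm after 2.5 h, time-zero read flagging artifacts. Enzyme (20nM final, pH 8.0 Tris) given 30 min RT with compound first; NEM defines full inhibition.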
Numbers without * were called inactive; [ ] = remark or other dose. Only some compounds are listed: those with a hit (about 4.6% of all), similar ones and a draw of the others. Unless noted, calls come from the whole dose curve; as a rule, active = well fitted curve in the direction sought with a large enough effect; inconclusive = small, poorly fitted or top-dose-only effect, or another doubt; inactive = no such curve, though single readings can be large; an effect the other way counts as inactive or inconclusive. Potency is the fitted concentration of half-maximal effect.

How did O=C(CN1CCOc2ccccc21)NC1CCCCCCC1 do in these assays?
Hsp90 Hop PPI: -7%; Tau fil binding: inconclusive; 15-hLO inh: -6%

How did Cn1nnnc1SCc1ccc(C(=O)Nc2nccs2)cc1 do in these assays?
Bst PK mod: 1*; Hsp90 Hop PPI: -1%; GBA mod: >77; Tau fil binding: 2.5µM*; 15-hLO inh: inconclusive; USP2a inhib: 27%

How did CCCn1c(-c2ccc(F)cc2)nc2c(N3CCN(C)CC3)nc(C)nc21 do in these assays?
Hsp90 Hop PPI: -6%; Tau fil binding: 24%; 15-hLO inh: 20µM*

How did O=C(CN1CCN(CCC(=O)Nc2ccccc2F)CC1)Nc1ccc(F)cc1 do in these assays?
Bst PK mod: >57; Hsp90 Hop PPI: -1%; GBA mod: >77; Tau fil binding: -1%; 15-hLO inh: -6%; USP2a inhib: 7%

How did COCCN1CCn2c(nc3cc(NC(=O)c4ccc(OC)cc4)ccc32)C1 do in these assays?
Hsp90 Hop PPI: -14%; GBA mod: inactive; Tau fil binding: 25µM*; 15-hLO inh: inconclusive; USP2a inhib: 42%

How did O=c1c(-c2ccc(O)cc2)coc2cc(O)cc(O)c12 do in these assays?
Hsp90 Hop PPI: -7%; Tau fil binding: inconclusive; 15-hLO inh: inconclusive; USP2a inhib: -3%

How did CN(C)CCCN1c2ccc(O)cc2Sc2ccc(Cl)cc21 do in these assays?
Hsp90 Hop PPI: -7%[11 µM]; Tau fil binding: 3.2µM*; 15-hLO inh: -13%[11.4 µM]

Results for CC(=O)C1=C(C)NC(SCC(=O)c2ccc(C)cc2)=C(C#N)C1c1ccco1 (stereo unspecified) ?
Hsp90 Hop PPI: 15%; Tau fil binding: 217%; 15-hLO inh: 13µM*

How did COc1ccc(-c2nn3c(-c4ccccc4)nnc3s2)cc1 do in these assays?
Bst PK mod: 3.4*; Hsp90 Hop PPI: 1%; GBA mod: >77; Tau fil binding: 203%; 15-hLO inh: -15%; USP2a inhib: inconclusive

What do the screens show for `O=C(O)c1cc(/C=N\O)ccc1OCc1ccccc1`?
Bst PK mod: >57; Hsp90 Hop PPI: -2%; GBA mod: >77; Tau fil binding: -3%; 15-hLO inh: -9%; USP2a inhib: -3%

How did CCc1nnc2c3cnn(-c4ccc(C)c(C)c4)c3ncn12 do in these assays?
Bst PK mod: >57; Hsp90 Hop PPI: -11%; GBA mod: 0.21*; Tau fil binding: 4%; 15-hLO inh: -5%; USP2a inhib: -4%

Results for C#CCn1cnc2c(cnn2-c2ccc(C)c(C)c2)c1=O ?
Bst PK mod: >57; Hsp90 Hop PPI: 2%; GBA mod: 15*; Tau fil binding: 10%; 15-hLO inh: -1%; USP2a inhib: 6%

What do the screens show for `Nc1nc(NCc2cccs2)nn1-c1ccccc1`?
Bst PK mod: >57; Hsp90 Hop PPI: -5%; GBA mod: >77; Tau fil binding: 2%; 15-hLO inh: 12%; USP2a inhib: 1%

Results for CC(C)Nc1nc(C#N)nc(NC(C)C)n1 ?
Bst PK mod: >57; Hsp90 Hop PPI: inconclusive; GBA mod: >77; Tau fil binding: 13µM*; 15-hLO inh: -5%; USP2a inhib: -1%

Results for O=c1oc(-c2ccco2)nc2ccccc12 ?
Hsp90 Hop PPI: -5%; Tau fil binding: 42%; 15-hLO inh: -6%; USP2a inhib: -6%

Results for CCCn1c(=O)c2ccccc2n2c(SCc3cc(=O)n4ccsc4n3)nnc12 ?
Bst PK mod: >57; Hsp90 Hop PPI: -2%; GBA mod: >77; Tau fil binding: 2%; 15-hLO inh: 1%; USP2a inhib: 8%

What do the screens show for `COc1ccccc1N1CCN(Cc2nc(N)nc(Nc3ccc(C)c(Cl)c3)n2)CC1`?
Bst PK mod: >57; Hsp90 Hop PPI: inconclusive; GBA mod: 5.3*; Tau fil binding: 12%; 15-hLO inh: -20%; USP2a inhib: 45%

How did CN1CCc2c(cc(O)c(O)c2Cl)[C@H](c2cccc(Cl)c2)C1 do in these assays?
Hsp90 Hop PPI: 13µM*; Tau fil binding: -8%; 15-hLO inh: 16µM*; USP2a inhib: 19%

How did O=C(Nc1nncs1)c1ccccc1Br do in these assays?
Hsp90 Hop PPI: -3%; Tau fil binding: -5%; 15-hLO inh: 4%; USP2a inhib: 0%

How did Cc1noc(C)c1-c1nc(Nc2ccncc2)c2ccccc2n1 do in these assays?
Hsp90 Hop PPI: -10%; Tau fil binding: 10%; 15-hLO inh: inconclusive; USP2a inhib: -3%

How did CC1(C(=O)O)C=CCN1C(=O)c1ccccc1 (stereo unspecified) do in these assays?
Hsp90 Hop PPI: 3%; Tau fil binding: -3%; 15-hLO inh: -7%

How did CCc1c(C(=O)Nc2nnc(C3CC3)s2)csc1C do in these assays?
Bst PK mod: >57; Hsp90 Hop PPI: 0%; GBA mod: 1.5*; Tau fil binding: 50%; 15-hLO inh: 5%; USP2a inhib: 1%

How did COc1cccc(-c2cnc(NCc3cc(Cl)ccc3O)n2C)c1 do in these assays?
Bst PK mod: >57; Hsp90 Hop PPI: inconclusive; GBA mod: inactive; Tau fil binding: 30%; 15-hLO inh: 32µM*; USP2a inhib: -2%

How did O=C1CC(c2ccco2)c2ccc3ccccc3c2N1 (stereo unspecified) do in these assays?
Bst PK mod: >57; Hsp90 Hop PPI: -12%; GBA mod: >77; Tau fil binding: 6%; 15-hLO inh: -29%; USP2a inhib: 1%

What do the screens show for `CC(C)(C)n1ncc2c(=O)n(Cc3c(F)cccc3Cl)cnc21`?
Bst PK mod: 9.9*; Hsp90 Hop PPI: 7%; GBA mod: >77; Tau fil binding: 21%; 15-hLO inh: -7%; USP2a inhib: 1%

What do the screens show for `Cc1cc2nc(-c3ccc(SCC(=O)N4CCOCC4)nc3)[nH]c2cc1C`?
Bst PK mod: 2.1*; Hsp90 Hop PPI: -4%; GBA mod: >77; Tau fil binding: 19%; 15-hLO inh: -3%; USP2a inhib: 37%

What do the screens show for `COC(=O)c1ccc(CSc2nc3c(cnn3-c3ccc(Cl)cc3)c(=O)[nH]2)o1`?
Bst PK mod: >57; Hsp90 Hop PPI: -1%; GBA mod: >77; Tau fil binding: 464%; 15-hLO inh: -8%; USP2a inhib: 1%

Results for Nc1ccc(N=Nc2ccc(-c3ccc(O)cc3)cc2)c2ccc(S(=O)(=O)O)cc12 ?
Hsp90 Hop PPI: inconclusive; Tau fil binding: 2.5µM*; 15-hLO inh: -28%[11.4 µM]

What do the screens show for `Cc1cc(C(=O)CSc2nnc(Cc3ccccc3)o2)c(C)n1Cc1ccc2c(c1)OCO2`?
Bst PK mod: >57; Hsp90 Hop PPI: -9%; GBA mod: 4*; Tau fil binding: -1%; 15-hLO inh: inconclusive; USP2a inhib: 24%

How did CCOc1ccc(NC(=O)Nc2ccc3c(c2)N(C)C(=O)CS3)cc1 do in these assays?
Hsp90 Hop PPI: -6%; Tau fil binding: 62%; 15-hLO inh: -10%
